Test results as given in the supplement of paper PMC9262897, “Low-cost anti-mycobacterial drug discovery using engineered E. coli” (Nature Communications, 2022).
Counter-ions that a name gives are not always drawn. ± gives the standard deviation of the averaged measurements.

system: E. coli TESEC Mtb Asd; test: growth (OD600 after 10 h); higher = more growth (less inhibition); conditions: arabinose induction (level): High; compound 0.1 mM; raw OD600 reference: median of DMSO wells 0.331, cell-free background 0.041
Protocol: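 TESEC E. coli strains in which the native enzyme is deleted and replaced by arabinose-inducible Mtb Asd, DapB, CysH or TrpD, each grown in its selective medium. Strains were screened against the Prestwick library at 0.1 mM and 1% DMSO in 384-well format at low and high arabinose induction. Growth is read as OD600 after 10 h in triplicate.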

Q: For `COc1cc(C(=O)NS(=O)(=O)c2ccccc2C)ccc1Cc1cn(C)c2ccc(NC(=O)OC3CCCC3)cc12` [Zafirlukast], which growth is on record?
A: 0.193 ± 0.022

Q: Which growth does the source give for `NNc1nncc2ccccc12` [Hydralazine hydrochloride] here?
A: 0.206 ± 0.017

Q: For `Nc1c2c(nc3ccccc13)CCCC2O` (racemic) [Hydroxytacrine maleate (R,S)], which growth is on record?
A: 0.218 ± 0.012

Q: How did the growth turn out when `CCN(CC)CCOC(=O)C1(C2CCCCC2)CCCCC1` [Dicyclomine hydrochloride] was run?
A: 0.137 ± 0.014

Q: `O=C(Oc1cccc2cccnc12)c1ccccc1` [Benzoxiquine] was tested. Which growth did it give?
A: 0.316 ± 0.12

Q: With `O=C1CC2(CCCC2)CC(=O)N1CCCCN1CCN(c2ncccn2)CC1` [Buspirone hydrochloride] as the molecule, how does the growth read?
A: 0.337 ± 0.021

Q: `CCN(CC)C(=O)C1(c2ccccc2)CC1CN` (stereo not drawn) [Milnacipran hydrochloride] was tested. Which growth did it give?
A: 0.239 ± 0.024

Q: With `CCN(CC)CC#CCOC(=O)C(O)(c1ccccc1)C1CCCCC1` (stereo not drawn) [Oxybutynin chloride] as the molecule, how does the growth read?
A: 0.137 ± 0.017

Q: `C[C@]12C=CC(=O)C=C1CC[C@H]1[C@@H]3C[C@@H](O)[C@](O)(C(=O)CO)[C@@]3(C)C[C@H](O)[C@@]12F` [Triamcinolone] was tested. Which growth did it give?
A: 0.222 ± 0.011

Q: Which growth does the source give for `O=C(CCCCC(=O)Nc1c(I)cc(I)c(C(=O)O)c1I)Nc1c(I)cc(I)c(C(=O)O)c1I` [Iodipamide] here?
A: 0.436 ± 0.022

Q: How did the growth turn out when `CCN(CCO)CCCC(C)Nc1ccnc2cc(Cl)ccc12` (stereo not drawn) [Hydroxychloroquine sulfate] was run?
A: 0.265 ± 0.052

Q: For `Cc1ccsc1/C=C/C1=NCCCN1C` [Morantel tartrate], which growth is on record?
A: 0.358 ± 0.016

Q: With `Cc1noc(NS(=O)(=O)c2ccc(N)cc2)c1C` [Sulfisoxazole] as the molecule, how does the growth read?
A: 0.308 ± 0.035
